# About 83,000 compounds went through this panel and 20% of them were active in at least one assay; those are over-represented in the sample as a whole.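 Single-concentration screen, 48 h exposure, 96-well plates. Endpoint: percent growth. Below 10 = active.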 Values without a mark were called inactive. Calls of active or inactive are those of the source.
# Tested on: MDA-MB-468 breast
# Test: NCI-60 one-dose screen, 48 h (100 = growth as untreated, 0 = no growth, -100 = all killed)
# Conditions: 10 µM unless noted
row,Compound,growth
1,CCN(CC)C(=O)C1=C(C)NC(=O)NC1c1ccc2c(c1)OCO2 (stereo not drawn),112%
2,CN(CCCNC(=O)Cc1ccc2ccc3cccc4ccc1c2c34)CCCNc1cc(-c2ccc3ccccc3c2)nc2ccccc12,-78.4% (active)
3,Oc1ccc(CSc2nnc(-c3ccc(Oc4ccccc4)cc3)n2-c2ccccc2)c2cccnc12,-2% (active)
